# Measurements reported in the supplement of paper PMC6555819.
# Tested on: LXRb:RXRa (NR concentration 270 nM, RXRa partner concentration 90 nM)
# Test: PBM binding z-score (relative to random genomic background probes); higher = stronger binding; sequences stand for … in GC…GCGATTGACAGCGTAGAATGAAGG
# Protocol: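 Protein-binding microarray (Agilent 4x180K custom design, double-stranded 60-nt probes: 5' GC cap, 34-nt variable region, 24-nt constant primer region; full probe sequence given). Purified or IVT nuclear receptor:RXRα heterodimers (3:1 NR:RXRα, mostly 270:90 nM) or homodimers were incubated for 1 h in PBS with 2% milk and no ligand, then detected with Alexa488 antibodies. Fluorescence from o1-orientation probes (~5 replicates averaged) was converted to z-scores against 500 random hg19 background probes. Variable regions are seed direct-repeat (DR0–DR5) sites, all their single-nucleotide variants and half-site ablations.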
row,Sequence,PBM binding z-score
1,CGTCAAACTTCAACTAAGGTAACGTAAAGCACGC,0.543
2,TCTCGGAGGACACTAAAGGTCAGAGCTCGACATC,3.73
3,TCTCGGAGGAAACGAAAGGTCAGAGCTCGACATC,3.1
4,GCTGCTAGGTCAACTGATGGTCAACTAAAGCTCG,2.47
5,CGTCAAAGTTCAAGGTCACGTAACAGAAAGCAGC,5.52
6,AGTCAAAGTTCATCTAGGTCACGTAAGATATGCT,4.9
7,CCTACTGGGCCAAAGGTGATTGATTCCAATGCTC,0.206
8,CCTACTCGGCCAAAAAGGTCATTGATGCCGATAA,4.63
9,GCTGCTAGTTCAACTGATGGTCAGCTAAAGCTCG,0.0556
10,ACTCGGAGGACAAAGGTCAGGGCTACGCCAGTGA,3.29
11,TATACAGGGTCAAAGGCCAAAGTACGAATGTCGA,5.4
12,GCTGCGAGGTCAACTGATGGTCAGCTAAAGCTCG,5.07
13,CCTTACGGGTCAAGGTTATAGCCCGGGTGGTACG,2.84
14,TCTAGTTGGTCACGGAGGACACACACGACGGGTA,0.424
15,AAAACAGGGTCATCGTAGGCCAGAGTACGCACAG,4.8
16,AGAATGGGGTTATACGTAGATCAGGGAAGAAAGT,4.38
17,CTCGAAAGGTCGTGCTCAGATGAGTATACCAAAC,3.44
18,CGTCCAAGGTTAAGGTCAGTGAAAGAGACTCGAA,2.62
19,TCTGCTAGGTCAACGATGGTCAGTTAATCTGCTA,1.72
20,GCTAGTTGGTCAGTAAAATGTCACACACCGGTCG,-0.14

row,Sequence,PBM binding z-score
1,ATATGTAGGTTAGCTGGGGTCCTTCAGACTAGGC,0.853
2,ATATGTAGGTTACATCCGGGTCATCCAGGCTATG,2.76
3,CCAACTAGGTCAAAGGACAGTGAAAGGCGACGTA,1.91
4,CGAACTAGGTCGTCCAGGACAGTGAATACATTGA,0.123
5,CGAACTAGGTCACCCAGGACAGTGAATACATTGA,1.93
6,TACCCTAGGTCATGGGCCAGTATACCACGCGAAC,4.07
7,CCTACGGGGCCACGAAAGGTCATTGATTCAGTGA,5.02
8,GCTTACAGGTCAAAGGTTATAGCATGAATAGAAT,6.06
9,TAGCCTAGGTCACATCGGGCCAGTATACGCTATA,2.29
10,TCTAGTTGGTCTAAGGTCACACACTCGAAATGCG,4.1
11,TCTATTAGTTGATTAGGGCAACCGAAACAGCGGA,0.544
12,TTACCAAGGTCAAGGTCGTTGATCCCTCTGTAGA,5.02
13,TAGCCTAGGTCATGCGGCCCAGTATAGTGTCGGC,1.69
14,GATACAGGGTCAAGGTCAGAGTACGCGTATTGAT,4.85
15,CCTTACGGGTCCCTCCAGGTTATAGCATCGGAGT,-0.459
16,CGTTCAAGGTCAAAGGTCAGTGAAGAGATGACGG,6.76
17,TATAAAGGGTCAAAGGCCAGAGTACGAATGTCGA,5.24
18,CGAACTAGGTCAAAGGACATTGAAAGGCGACGTA,2.06
19,CGTCTAAGGTCATAGGAGGTCAGTGAAGACAGAT,6.9
20,CGAACAAGGTCATCCAGGACAGTGAATACATTGA,4.67
